# Source: the supplement of paper PMC6411743
# ± gives the standard deviation of the averaged measurements. Of roughly 6,200 targets only a part is listed; those with the largest changes were picked by preference.
# Experiments:
# Assay in all cases: NP40-soluble protein abundance relative to vehicle (solubility fold change) (ratio); higher = more soluble protein in presence of AMP-PNP
# KIAA0319L = target: T1, KIAA0319L (UniProt Q8IZA0)
# T1 sequence (whole entry): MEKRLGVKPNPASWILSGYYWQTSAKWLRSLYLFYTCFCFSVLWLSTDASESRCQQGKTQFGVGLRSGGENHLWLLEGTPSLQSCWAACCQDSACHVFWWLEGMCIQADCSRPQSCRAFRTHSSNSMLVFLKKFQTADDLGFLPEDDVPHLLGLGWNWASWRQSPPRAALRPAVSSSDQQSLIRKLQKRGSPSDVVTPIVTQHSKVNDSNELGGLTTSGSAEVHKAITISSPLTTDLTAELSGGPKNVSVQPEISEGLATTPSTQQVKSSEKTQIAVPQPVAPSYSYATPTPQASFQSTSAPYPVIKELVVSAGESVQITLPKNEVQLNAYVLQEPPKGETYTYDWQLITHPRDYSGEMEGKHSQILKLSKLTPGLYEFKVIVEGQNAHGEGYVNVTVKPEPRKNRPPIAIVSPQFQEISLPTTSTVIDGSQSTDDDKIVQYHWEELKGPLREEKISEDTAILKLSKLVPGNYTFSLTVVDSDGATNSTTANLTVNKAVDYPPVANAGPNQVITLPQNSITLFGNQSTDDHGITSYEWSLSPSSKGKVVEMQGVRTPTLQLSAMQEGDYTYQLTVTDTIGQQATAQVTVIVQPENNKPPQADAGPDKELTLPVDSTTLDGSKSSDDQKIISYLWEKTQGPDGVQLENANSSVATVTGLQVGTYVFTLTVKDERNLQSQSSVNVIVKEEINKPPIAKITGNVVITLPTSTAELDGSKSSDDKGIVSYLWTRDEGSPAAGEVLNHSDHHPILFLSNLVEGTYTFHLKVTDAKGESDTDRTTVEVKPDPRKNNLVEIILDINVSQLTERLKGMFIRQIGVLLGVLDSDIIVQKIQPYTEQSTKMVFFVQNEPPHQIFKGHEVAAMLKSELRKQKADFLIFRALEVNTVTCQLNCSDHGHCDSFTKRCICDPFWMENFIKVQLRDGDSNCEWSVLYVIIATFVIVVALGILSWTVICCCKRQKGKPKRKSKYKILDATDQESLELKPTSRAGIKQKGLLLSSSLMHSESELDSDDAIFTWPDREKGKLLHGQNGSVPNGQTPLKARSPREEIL
# Method in brief: (§1)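 Across three independent experiments, values are fold changes against the detergent-processed vehicle for each replicate, based on vsn-normalised intensities. The samples were Jurkat crude lysate treated with eight concentrations (0.1 to 10 mM) for 10 min at room temperature and then 3 min at 37 °C. Lysate was solubilised with 0.8% NP40 and benzonase, ultracentrifuged, and the supernatant analysed by TMT-labelled LC-MS/MS.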
# NUFIP2 = target: T2, NUFIP2 (UniProt Q7Z417)
# T2 sequence (whole entry): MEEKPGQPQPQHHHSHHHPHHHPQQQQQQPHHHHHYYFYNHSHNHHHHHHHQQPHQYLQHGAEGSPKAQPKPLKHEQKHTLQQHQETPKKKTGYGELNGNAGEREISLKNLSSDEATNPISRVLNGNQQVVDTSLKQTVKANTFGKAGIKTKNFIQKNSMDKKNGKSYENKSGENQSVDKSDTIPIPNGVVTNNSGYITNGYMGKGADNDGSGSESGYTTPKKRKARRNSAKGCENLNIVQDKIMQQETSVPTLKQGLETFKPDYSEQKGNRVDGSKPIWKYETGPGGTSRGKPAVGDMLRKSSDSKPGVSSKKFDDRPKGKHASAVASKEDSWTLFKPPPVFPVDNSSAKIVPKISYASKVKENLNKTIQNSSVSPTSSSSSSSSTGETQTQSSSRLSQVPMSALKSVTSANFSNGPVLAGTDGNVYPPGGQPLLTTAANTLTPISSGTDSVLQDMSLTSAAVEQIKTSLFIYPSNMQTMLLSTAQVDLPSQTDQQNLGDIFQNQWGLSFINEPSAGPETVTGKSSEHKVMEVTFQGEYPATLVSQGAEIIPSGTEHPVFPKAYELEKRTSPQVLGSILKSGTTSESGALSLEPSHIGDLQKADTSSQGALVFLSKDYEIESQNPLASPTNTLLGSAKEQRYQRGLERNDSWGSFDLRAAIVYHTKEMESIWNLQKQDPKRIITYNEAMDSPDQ
# Method in brief: as §1
# PINX1 = target: T3, PINX1 (UniProt Q96BK5)
# T3 sequence (whole entry): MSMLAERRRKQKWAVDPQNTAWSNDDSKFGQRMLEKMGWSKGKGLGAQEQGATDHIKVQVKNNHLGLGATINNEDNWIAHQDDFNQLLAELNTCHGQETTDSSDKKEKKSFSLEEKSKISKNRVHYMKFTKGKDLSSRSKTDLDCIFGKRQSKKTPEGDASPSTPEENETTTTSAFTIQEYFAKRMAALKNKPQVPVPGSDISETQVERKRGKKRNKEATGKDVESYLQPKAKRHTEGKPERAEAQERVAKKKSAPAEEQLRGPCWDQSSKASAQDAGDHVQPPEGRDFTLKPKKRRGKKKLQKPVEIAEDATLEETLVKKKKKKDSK
# Method in brief: as §1
# TTF1 = target: T4, TTF1 (UniProt Q15361)
# T4 sequence (whole entry): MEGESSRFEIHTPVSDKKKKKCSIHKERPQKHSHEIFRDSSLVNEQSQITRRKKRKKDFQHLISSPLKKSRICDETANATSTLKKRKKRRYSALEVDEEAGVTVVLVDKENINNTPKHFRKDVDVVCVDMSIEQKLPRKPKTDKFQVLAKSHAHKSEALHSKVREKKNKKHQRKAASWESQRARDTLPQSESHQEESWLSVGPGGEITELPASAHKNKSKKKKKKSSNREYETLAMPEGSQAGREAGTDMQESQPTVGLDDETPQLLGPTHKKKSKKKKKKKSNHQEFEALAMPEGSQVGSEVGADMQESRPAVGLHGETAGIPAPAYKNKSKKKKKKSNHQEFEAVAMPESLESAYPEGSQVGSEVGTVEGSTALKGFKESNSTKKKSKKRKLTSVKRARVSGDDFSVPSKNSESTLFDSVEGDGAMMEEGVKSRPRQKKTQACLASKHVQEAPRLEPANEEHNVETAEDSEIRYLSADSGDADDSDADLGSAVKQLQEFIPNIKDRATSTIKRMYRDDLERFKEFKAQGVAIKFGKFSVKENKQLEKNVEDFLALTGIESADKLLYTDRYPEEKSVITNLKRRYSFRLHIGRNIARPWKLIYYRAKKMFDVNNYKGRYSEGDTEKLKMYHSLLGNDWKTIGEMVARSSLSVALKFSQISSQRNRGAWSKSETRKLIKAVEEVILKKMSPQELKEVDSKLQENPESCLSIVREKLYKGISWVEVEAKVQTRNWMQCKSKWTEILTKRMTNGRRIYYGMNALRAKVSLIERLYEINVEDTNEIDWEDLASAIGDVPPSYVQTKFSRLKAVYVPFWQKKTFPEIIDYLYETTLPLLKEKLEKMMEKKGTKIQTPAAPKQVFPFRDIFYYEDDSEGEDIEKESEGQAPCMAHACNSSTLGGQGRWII
# Method in brief: as §1
# UniProt Q147X3|Q147X3-2 = target: T5, UniProt Q147X3|Q147X3-2
# T5 sequence (whole entry): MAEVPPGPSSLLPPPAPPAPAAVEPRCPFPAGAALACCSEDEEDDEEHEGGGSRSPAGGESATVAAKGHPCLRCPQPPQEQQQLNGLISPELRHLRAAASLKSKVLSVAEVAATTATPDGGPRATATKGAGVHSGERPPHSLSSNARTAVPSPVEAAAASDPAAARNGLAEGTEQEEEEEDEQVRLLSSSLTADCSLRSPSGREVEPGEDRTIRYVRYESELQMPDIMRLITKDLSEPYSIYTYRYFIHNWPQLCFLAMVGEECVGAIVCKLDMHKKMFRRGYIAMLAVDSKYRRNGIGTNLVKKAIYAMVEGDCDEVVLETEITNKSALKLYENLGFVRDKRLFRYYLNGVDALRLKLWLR
# Method in brief: as §1
smiles,measurement,setting,value
Nc1ncnc2c1ncn2[C@@H]1O[C@H](COP(=O)(O)OP(=O)(O)NP(=O)(O)O)[C@@H](O)[C@H]1O [adenylyl imidodiphosphate],NP40-soluble protein abundance,KIAA0319L; concentration: 1mM,1.01 ± 0.014
same,NP40-soluble protein abundance,KIAA0319L; concentration: 2mM,1.03 ± 0.033
same,NP40-soluble protein abundance,KIAA0319L; concentration: 4mM,0.977 ± 0.025
same,NP40-soluble protein abundance,KIAA0319L; concentration: 6mM,0.969 ± 0.034
same,NP40-soluble protein abundance,KIAA0319L; concentration: 8mM,0.976 ± 0.017
same,NP40-soluble protein abundance,KIAA0319L; concentration: 10mM,0.9945 ± 0.0054
same,NP40-soluble protein abundance,NUFIP2; concentration: 1mM,1.11 ± 0.029
same,NP40-soluble protein abundance,NUFIP2; concentration: 2mM,1.22 ± 0.066
same,NP40-soluble protein abundance,NUFIP2; concentration: 4mM,1.24 ± 0.023
same,NP40-soluble protein abundance,NUFIP2; concentration: 6mM,1.26 ± 0.14
same,NP40-soluble protein abundance,NUFIP2; concentration: 8mM,1.27 ± 0.14
same,NP40-soluble protein abundance,NUFIP2; concentration: 10mM,1.37 ± 0.12
same,NP40-soluble protein abundance,PINX1; concentration: 1mM,1.15 ± 0.053
same,NP40-soluble protein abundance,PINX1; concentration: 2mM,1.27 ± 0.034
same,NP40-soluble protein abundance,PINX1; concentration: 4mM,1.36 ± 0.09
same,NP40-soluble protein abundance,PINX1; concentration: 6mM,1.51 ± 0.057
same,NP40-soluble protein abundance,PINX1; concentration: 8mM,1.59 ± 0.083
same,NP40-soluble protein abundance,PINX1; concentration: 10mM,1.8 ± 0.079
same,NP40-soluble protein abundance,TTF1; concentration: 1mM,0.967 ± 0.024
same,NP40-soluble protein abundance,TTF1; concentration: 2mM,0.963 ± 0.024
same,NP40-soluble protein abundance,TTF1; concentration: 4mM,0.957 ± 0.025
same,NP40-soluble protein abundance,TTF1; concentration: 6mM,0.96 ± 0.046
same,NP40-soluble protein abundance,TTF1; concentration: 8mM,0.912 ± 0.02
same,NP40-soluble protein abundance,TTF1; concentration: 10mM,0.949 ± 0.045
same,NP40-soluble protein abundance,UniProt Q147X3|Q147X3-2; concentration: 1mM,0.992 ± 0.016
same,NP40-soluble protein abundance,UniProt Q147X3|Q147X3-2; concentration: 2mM,0.971 ± 0.025
same,NP40-soluble protein abundance,UniProt Q147X3|Q147X3-2; concentration: 4mM,1.01 ± 0.059
same,NP40-soluble protein abundance,UniProt Q147X3|Q147X3-2; concentration: 6mM,1.03 ± 0.046
same,NP40-soluble protein abundance,UniProt Q147X3|Q147X3-2; concentration: 8mM,0.99 ± 0.023
same,NP40-soluble protein abundance,UniProt Q147X3|Q147X3-2; concentration: 10mM,1 ± 0.025
